Measurements from the supplement of paper PMC6555819.

Assays:
Assay in all cases: PBM binding z-score (relative to random genomic background probes); higher = stronger binding; sequences stand for … in GC…GCGATTGACAGCGTAGAATGAAGG
[1] = test system: FXR:RXRa (NR concentration 270 nM, RXRa partner concentration 90 nM)
Method in brief: (§1)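 Ligand-free nuclear receptor dimers were bound for 1 h to custom Agilent 4×180K protein-binding microarrays. Detection used antibodies against each partner (one per run). Binding z-scores rest on regression-normalized fluorescence, with random background probes as the reference.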

[2] = test system: LXRa:RXRa (NR concentration 270 nM, RXRa partner concentration 90 nM)
Method in brief: as §1

[3] = test system: LXRa homodimer (NR concentration 270 nM)
Method in brief: as §1

[4] = test system: LXRb:RXRa (NR concentration 270 nM, RXRa partner concentration 90 nM)
Method in brief: as §1

[5] = test system: LXRb homodimer (NR concentration 270 nM)
Method in brief: as §1

[6] = test system: PPARa:RXRa (NR concentration 270 nM, RXRa partner concentration 90 nM)
Method in brief: as §1

[7] = test system: PPARg:RXRa (NR concentration 180 nM, RXRa partner concentration 90 nM)
Method in brief: as §1

[8] = test system: PPARg:RXRa 270nM:90nM, anti-RXR (NR concentration 270 nM, RXRa partner concentration 90 nM)
Method in brief: as §1

[9] = test system: PPARg:RXRa 30nM:10nM, anti-RXR (NR concentration 30 nM, RXRa partner concentration 10 nM)
Method in brief: as §1

[10] = test system: PPARg:RXRa 90nM:30nM, anti-RXR (NR concentration 90 nM, RXRa partner concentration 30 nM)
Method in brief: as §1

[11] = test system: PPARg:RXRa DBDmut IVT, anti-RXR (DBD mutation: RXRa K156A/R161A, NR concentration 270 nM, RXRa partner concentration 90 nM)
Method in brief: as §1

[12] = test system: PPARg:RXRa IVT, anti-PPARg (NR concentration 270 nM, RXRa partner concentration 90 nM)
Method in brief: as §1

[13] = test system: PPARg DBDmut:RXRa IVT, anti-PPARg (DBD mutation: PPARg1 K132A/R137A, NR concentration 270 nM, RXRa partner concentration 90 nM)
Method in brief: as §1

[14] = test system: PPARg DBDmut IVT, anti-PPARg (DBD mutation: PPARg1 K132A/R137A, NR concentration 270 nM)
Method in brief: as §1

[15] = test system: PPARg homodimer (NR concentration 180 nM)
Method in brief: as §1

[16] = test system: PXR:RXRa (NR concentration 270 nM, RXRa partner concentration 90 nM)
Method in brief: as §1

[17] = test system: PXR homodimer (NR concentration 270 nM)
Method in brief: as §1

[18] = test system: RARa:RXR (NR concentration 270 nM, RXRa partner concentration 90 nM)
Method in brief: as §1

[19] = test system: RARa homodimer (NR concentration 270 nM)
Method in brief: as §1

[20] = test system: RARb:RXRa (NR concentration 270 nM, RXRa partner concentration 90 nM)
Method in brief: as §1

| Sequence | PBM binding z-score [1] | PBM binding z-score [2] | PBM binding z-score [3] | PBM binding z-score [4] | PBM binding z-score [5] | PBM binding z-score [6] | PBM binding z-score [7] | PBM binding z-score [8] | PBM binding z-score [9] | PBM binding z-score [10] | PBM binding z-score [11] | PBM binding z-score [12] | PBM binding z-score [13] | PBM binding z-score [14] | PBM binding z-score [15] | PBM binding z-score [16] | PBM binding z-score [17] | PBM binding z-score [18] | PBM binding z-score [19] | PBM binding z-score [20] |
| --- | --- | --- | --- | --- | --- | --- | --- | --- | --- | --- | --- | --- | --- | --- | --- | --- | --- | --- | --- | --- |
| AGTCTAAGTTCACTAGGTAACGTAAGATTCAGCT | 2.84 | 3.02 | 0.822 | 1.84 | 0.221 | 3.63 | 2.98 | 3.85 | 1.57 | 3.02 | 2.75 | 3.66 | 0.895 | 1.1 | 1.24 | 3.63 | 4.11 | 1.93 | 0.914 | 3.58 |
| ATCTCTAGGTAACAAGTTGAGTGAAAGAGAGGAC | 0.601 | 0.354 | 0.274 | 0.114 | 0.76 | 0.677 | 1.25 | 1.76 | 0.856 | 1.6 | 3.42 | 2.71 | 1.43 | 1.04 | 0.666 | 0.294 | 0.569 | 0.445 | 1.29 | 0.64 |
| AATACAGGGTCATCGCAGGCCAGAGTACGCACAG | 7.15 | 6.19 | 2.29 | 4.62 | 1.25 | 5.93 | 6.6 | 6.2 | 2.73 | 4.39 | 2.75 | 4.33 | 1.54 | 0.985 | 1.94 | 5.07 | 0.737 | 4.69 | 1.07 | 4.45 |
| TCATATATGTAAAAGGTGAAAGTCGGTGTGGTAA | 0.511 | 1.25 | -0.0169 | 1.75 | 0.0133 | 3.72 | 5.15 | 6.15 | 5.45 | 7 | 2.46 | 2.83 | 0.873 | 0.794 | 1.98 | 1.21 | -0.143 | 1.85 | 1.14 | 1.9 |
| GGAACGAGGGCATTTGAGTTGATAGCATGGCGAT | 1.31 | 1.6 | -0.156 | 0.482 | -0.207 | 1.65 | 0.939 | 0.641 | -0.0141 | 0.257 | 2.97 | 2.01 | -0.643 | -0.444 | 0.183 | 4 | 2.08 | 0.869 | -0.446 | 1.96 |
| ATATGTAGGTTACATCTGGGTCATTCAGGCTATG | 1.65 | 3.57 | 1.05 | 2.18 | 0.621 | 4.01 | 5.41 | 4.89 | 2.26 | 3.88 | 7.49 | 7.53 | 2.55 | 1.93 | 1.95 | 2.11 | 1.05 | 2.38 | 0.399 | 2.18 |
| CCGACTGGGGAAAAGGTTACCATACTCAGTACGA | 0.132 | 0.716 | -0.0897 | 1.29 | -0.67 | 3.82 | 6.95 | 7.47 | 6.02 | 8.23 | 0.816 | 2.89 | -0.258 | -0.129 | 1.18 | 0.978 | -0.181 | 1.8 | 0.0679 | 1.59 |
| TCTTGTAGCTCAGCAGGTTAAGAAAGCTGGCCAA | -0.369 | -0.138 | -0.851 | -0.1 | -0.79 | 0.495 | -0.935 | 0.729 | 1.58 | 1.27 | 0.777 | -0.372 | -0.853 | -0.876 | -0.753 | -0.26 | -0.524 | -0.108 | -1.11 | -0.157 |
| TAGCCTAGGTCAGGGGCCAGTATACCACGCGAAC | 1.76 | 1.34 | -0.415 | 1.88 | -0.376 | 2.61 | 2.83 | 2.96 | 0.91 | 2.43 | 0.374 | 2.32 | 0.429 | 0.131 | 0.542 | 0.506 | -0.579 | 1.42 | -0.0424 | 3.22 |
| TCTAGAAGGCCAGAGGGTCACTCAAGAGGTACGG | 1.32 | 1.11 | -0.432 | 1.28 | -0.671 | 2.5 | 1.33 | 2.98 | 3.24 | 3.02 | 1.75 | 0.693 | -0.301 | 0.186 | 1.22 | 1.64 | 0.0475 | 2.54 | 0.19 | 2.68 |
| GTACCAGGGTGAATAGGTCGTTGATGAGTAGGCG | 0.645 | 0.813 | -0.254 | 0.582 | -0.461 | 2.09 | 1.15 | 1.61 | 0.0734 | 0.776 | 0.914 | 2.01 | -0.169 | -0.469 | 0.791 | 0.92 | 0.246 | 1.86 | 0.108 | 1.24 |
| CCTGCTAGGTCAGGGTCAGCTAATCTACAGTATG | 3.6 | 2.42 | -0.231 | 2.55 | -0.944 | 3.92 | 2.82 | 3 | 0.682 | 1.83 | 3.18 | 3.55 | -0.395 | -0.875 | 0.967 | 2.73 | -0.26 | 3.48 | 0.175 | 4.42 |
| GCTTGTAGATCAAGGTTAAGTAAGACTAAGCTAA | 0.31 | 0.866 | -0.213 | 0.847 | -0.28 | 1.8 | 1.15 | 2.27 | 0.377 | 1.78 | 1.5 | 1.73 | -0.282 | 0.512 | -0.0519 | 0.746 | -0.237 | 0.964 | -0.148 | 0.875 |
| TATACAGGGTCAAAGGCCAGAGCACGAATGTCGA | 6.57 | 6.15 | 1.83 | 4.68 | 2.53 | 5.83 | 7.89 | 7.51 | 5.16 | 7.77 | 2.75 | 4.99 | 1.39 | 1.27 | 1.83 | 4.17 | 0.0861 | 5.31 | 0.94 | 4.36 |
